# Data reported in PubChem BioAssay (NCI).
# Values joined by “and” are separate entries in the source; they are usually repeats but may differ in a detail not shown here. Equal values may be shown once. The panel holds about 83,000 compounds, 20% with a hit somewhere; the sample as a whole holds those more often.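 Plates (96-well) were seeded with cells, treated with compound at one concentration, and incubated for 48 hours before percent growth was determined.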 The source holds several records for some structures; these can differ, active in one and inactive in another. Active and inactive are the calls of the source.
# System: MDA-MB-435 melanoma
# Assay: NCI-60 one-dose screen, 48 h (100 = growth as untreated, 0 = no growth, -100 = all killed)
# Conditions: 10 µM
# Description: Growth inhibition of the MDA-MB-435 human Melanoma tumor cell line is measured as a screen for anti-cancer activity. Cells are grown in 96 well plates and exposed to the test compound for 48 hours. Compounds are tested at a single concentration, which is 10^-5 M for most compounds. The reported endpoint is percent growth (GI% or GIPRCNT), where numbers from 0 - 100% represent growth inhibition, and numbers from -100% - 0 represent cell death. For example, a value of 40 represents 60% growth inhibition. A value of 0 means no net growth occurred over the course of the experiment. A value of -40 indicates 40% of cells at the beginning of the experiment died by the end of the experiment. A value of -100 means all cells are dead at the end of the experiment.
# NCI-60 Human Tumor Cell Lines Screen was performed using the standard one-dose NCI protocol, which is described in more detail at https://dtp.cancer.gov/discovery_development/nci-60/default.htm.
# Compounds with GIPRCNT values below 10 were considered active. Activity score was based on GIPRCNT using the following formula: […]
# Score is 0 for GIPRCNT values of 100 or above, 50 for GIPRCNT values of 0, and 100 for GIPRCNT values of -100.
row,SMILES,growth
1,CN(CCF)/N=N/c1nc[nH]c1C(N)=O,39.6% (inactive)
2,C/C=C/CC(C)C(O)[C@H](NC(=O)[C@@H]1CCCN1C(=O)C(C)(C)NC(=O)CCCCCCCCC)C(=O)N[C@@](C)(CC)C(=O)N[C@@H](CCC(N)=O)C(=O)N[C@H](CCC(N)=O)C(=O)NC(C)(C)C(=O)NC(C)(C)C(=O)N[C@@H](CCC(N)=O)C(=O)N[C@H](CC(C)C)C(=O)N[C@H](CO)CC(C)C (some centres not stated),-84.2% (active) and -6.26% (active)
3,CCCCCCCCCC(=O)N[C@@](C)(CC)C(=O)N1CCC[C@H]1C(=O)N[C@@H](CC(C)C)C(=O)N[C@@](C)(CC)C(=O)N[C@@H](CCC(N)=O)C(=O)N[C@H](CCC(N)=O)C(=O)NC(C)(C)C(=O)NC(C)(C)C(=O)N[C@@H](CCC(N)=O)C(=O)N[C@H](CC(C)C)C(=O)N[C@H](CO)CC(C)C,-94% (active) and -97.5% (active)
4,NC1CCc2cc(O)c(O)cc2C1 (configuration not stated),81.4% (inactive)
5,CC(C)=CCc1c2c(c(O)c3c1O[C@]14C(=C[C@@H]5C[C@H]1C(C)(C)O[C@@]4(C/C=C(/C)C(=O)O)C5=O)C3=O)C=CC(C)(C)O2,-80.1% (active)
6,CN1C(=O)[C@]23SSC1(C)C(=O)N2[C@H]1Nc2ccccc2C1([C@@]12c4ccccc4N[C@@H]1N1C(=O)C4(C)SS[C@]1(C(=O)N4C)[C@H]2O)[C@@H]3O (some centres not stated),-94.3% (active)
7,CC(C)(O)/C=C/C(=O)[C@](C)(O)[C@H]1[C@H](O)C[C@@]2(C)[C@H]3CC=C4[C@@H](C[C@H](O)C(=O)C4(C)C)[C@]3(C)C(=O)C[C@]12C,9.08% (active)
8,COc1cc2c(cc1OC)[C@@H]1N(CC2)C(=O)c2ccccc2[C@@]1(C)C(=O)O,103% (inactive)
9,CC1=C(CCC=NNC(N)=O)C2=C(C)C3(CC3)[C@@](C)(O)C(=O)C2=C1,-27.9% (active)
10,CC1=C(CN(O)C(N)=O)C2=C(C)C3(CC3)[C@](C)(O)C(=O)C2=C1,-42.8% (active)
11,COc1cc(OC)c(S(=O)(=O)N(CCCl)CCCl)cc1C(=O)/C=C/c1ccc(Cl)cc1,33.1% (inactive)
12,CC(=O)O[C@@H]1[C@@H]2O[C@H]2[C@@](C)(O)C(=O)[C@@H](C)C/C=C/[C@H]2[C@@H]3O[C@]3(C)[C@@H](C)C3[C@H](Cc4ccccc4)NC(=O)[C@@]312 (some centres not stated),70.9% (inactive)
13,C[C@@H]1CCC/C=C/[C@H]2C[C@@H](O)C[C@@H]2[C@@H](O)/C=C/C(=O)O1,17.5% (inactive)
14,C/C=C/CC(C)C(O)[C@H](NC(=O)[C@@H]1CCCN1C(=O)C(C)(C)NC(=O)CCCCCCCCC)C(=O)NC(C)(C)C(=O)N[C@@H](CCC(N)=O)C(=O)N[C@H](CCC(N)=O)C(=O)NC(C)(C)C(=O)NC(C)(C)C(=O)N[C@@H](CCC(N)=O)C(=O)N[C@H](CC(C)C)C(=O)N[C@H](CO)CC(C)C (some centres not stated),-52.8% (active) and -87.1% (active)
15,COC1[C@@H]2C[C@H]3C(C)(C)O[C@@](C/C=C(/C)C(=O)O)(C2=O)[C@]32Oc3c(CC=C(C)C)c4c(c(O)c3C(=O)[C@H]12)C=CC(C)(C)O4 (some centres not stated),-58.2% (active)
16,CC1=C2C(=C[C@@](C)(COC(=O)c3ccc(S(=O)(=O)F)cc3)[C@@H]2O)C(=O)[C@](C)(O)C12CC2,-72.2% (active)
17,C/C=C/CC(C)C(O)[C@H](NC(=O)[C@@H]1CCCN1C(=O)C(C)(C)NC(=O)CCCCCCCCC)C(=O)N[C@@](C)(CC)C(=O)N[C@@H](CCC(N)=O)C(=O)N[C@H](CCC(N)=O)C(=O)NC(C)(C)C(=O)N[C@@](C)(CC)C(=O)N[C@@H](CCC(N)=O)C(=O)N[C@H](CC(C)C)C(=O)N[C@H](CO)CC(C)C (some centres not stated),105% (inactive) and -93.7% (active)
18,N#Cc1c(-n2c(Br)c(Br)c3cc(Br)ccc32)[nH]c2c(Br)cc(Br)cc12,-0.901% (active)
19,CC(=O)O[C@@H]1C[C@H]2O[C@@H]3C=C(C)CC[C@]3(C)[C@]1(C)[C@]21CO1,2.02% (active)

row,SMILES,growth
1,CC1=C(CN(O)C(N)=O)C2=C(C)C3(CC3)[C@@](C)(O)C(=O)C2=C1,-20.2% (active)
2,CCC(C)[C@H]1C(=O)O[C@H](C(C)C)C(=O)N(C)[C@@H](C(C)C)C(=O)O[C@H](C(C)C)C(=O)N(C)[C@@H](C(C)C)C(=O)O[C@H](C(C)C)C(=O)N1C (some centres not stated),20% (inactive)
3,O=C(CCCc1ccc(N(CCCl)CCCl)cc1)OCc1ccccc1,94.4% (inactive)
4,C/C=C/CC(C)C(O)[C@H](NC(=O)[C@@H]1CCCN1C(=O)C(C)(C)NC(=O)CCCCCCC)C(=O)N[C@@](C)(CC)C(=O)N[C@@H](CCC(N)=O)C(=O)N[C@H](CCC(N)=O)C(=O)NC(C)(C)C(=O)NC(C)(C)C(=O)N[C@@H](CCC(N)=O)C(=O)N[C@H](CC(C)C)C(=O)N[C@H](CO)CC(C)C (some centres not stated),104% (inactive) and -47.4% (active)
5,C/C=C\C(=O)O[C@@H]1CC2O[C@@H]3C=C(C)C(=O)C[C@]3(C)[C@]1(C)[C@]21CO1,-34.3% (active)
6,CC1=C[C@H]2O[C@@H]3C[C@H]4OC(=O)/C=C\C=C\[C@H]([C@@H](C)O)OCC[C@@H](C)[C@H](O)C(=O)OC[C@@]2(CC1)[C@]4(C)[C@]31CO1,-85.2% (active)
7,CC1=C2C(=C[C@@](C)(COC(=O)c3ccc(S(=O)(=O)F)cc3)[C@@H]2OC(=O)c2ccc(S(=O)(=O)F)cc2)C(=O)[C@](C)(O)C12CC2,3.18% (active)
8,COc1cc2c(O[C@@H]3OC[C@H](O)[C@H](O)[C@H]3O)c3c(c(-c4ccc5c(c4)OCO5)c2cc1OC)C(=O)OC3,39.5% (inactive)
9,C[C@@H]1C[C@H]2C(=O)O[C@@H](C)C(NC(=O)[C@H](Cc3cc(F)cc(F)c3)NC(=O)Nc3ccc(OS(=O)(=O)F)cc3)C(=O)N3CCC[C@H]3C(=O)N3CCO[C@H](C)[C@H]3C(=O)N[C@@H](CO)C(=O)N2C1 (some centres not stated),20.8% (inactive)
10,Cc1ccc(CNc2nc3ccc(OC/C(=C/F)CN)cc3o2)cn1,99.6% (inactive)
11,COc1cc(C)c(-c2ccc(OC)c(=O)cc2C)c(OC)c1OC,-4.07% (active) and 99.6% (inactive)
12,N#Cc1nc(-c2ccccc2)oc1N1CCC(S(=O)(=O)F)CC1,98.8% (inactive)
13,COc1cccc2c1cc([N+](=O)[O-])c1c(C(=O)O)cc3c(c12)OCO3,107% (inactive)
14,CC1=C[C@H]2O[C@@H]3C[C@@H](O)[C@](C)([C@@]2(C)CC1)[C@@]31CO1,21.1% (inactive)
15,COc1cc2c(O[C@@H]3OC[C@H](OC(C)=O)[C@H](OC(C)=O)[C@H]3O)c3c(c(-c4ccc5c(c4)OCO5)c2cc1OC)C(=O)OC3,4.94% (active)
16,CC1=C[C@H]2O[C@@H]3C[C@H]4OC(=O)/C=C\C=C\[C@H]([C@@H](C)O)OCC/C(C)=C/C(=O)OC[C@@]2(CC1)[C@]4(C)[C@]31CO1,-83.5% (active)
17,COC(=O)[C@H]1[C@@H](O)[C@@]2(O)c3c(OC)cc(OC)cc3O[C@@]2(c2ccc(OC)cc2)[C@@H]1c1ccccc1,-11.1% (active)
18,C=C1[C@@H](C)C2[C@H](Cc3ccccc3)NC(=O)[C@]23[C@H](OC(C)=O)/C=C/[C@@](C)(O)C(=O)[C@@H](C)C/C=C/[C@H]3[C@@H]1O (some centres not stated),64.1% (inactive)
